Activity calls are given as the source filed them. The rule behind the calls is not given here.
Assay: inhibition of 3D7 malaria parasite growth – strain 3D7 (AID 2306);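 note: 0% = DMSO wells and 100% = chloroquine plus artemisinin control wells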
Settings: P. falciparum 3D7 erythrocytic growth, LDH absorbance, 72 h; at 2 µM; hits give high values

Growth inhibition, active:
COc1ccc(C(=O)NC2CCN(c3ccnc4cc(Cl)ccc34)C2)cc1 (stereo not given) 100%
CC(C)(C)NCc1cc(Nc2ccnc3cc(Cl)ccc23)ccc1F 101%
O=C(NC1CCC(CCN2Cc3ccc(Br)cc3C2)CC1)c1cccc(-c2cccnc2)c1 (stereo not given) 99%
CC(C)Nc1nc(NCCc2cnc[nH]2)nc(NCc2ccc(Cl)c(Cl)c2)n1 88%
N#Cc1ccc(N(CCNS(=O)(=O)c2cc(Br)c(Cl)s2)Cc2ccccc2C(F)(F)F)cc1C(F)(F)F 92%
COCCCNc1sc(S(=O)(=O)c2ccccc2)nc1S(=O)(=O)c1ccc(C)cc1 84%
O=C(/C=C/c1ccc(Cl)cc1)NCCCCCN1CCC(C(=O)Nc2ccc(Cl)cc2)CC1 99%
O=C(NCCCNc1nc2ccccc2[nH]1)c1cccc(OC(F)(F)F)c1 102%
NC(=O)c1cccc(CNCc2ccc(-c3cccc(-c4nc5ccccc5[nH]4)c3)cc2)c1 101%
C[C@@H]1CN(c2ncc(-c3ccc(CNC4Cc5ccccc5C4)cc3)cn2)C[C@H](C)N1 85%
Oc1ccc(-c2ccccc2)cc1CN1CCCCCC1 95%
Cc1cccc(Cn2c(C(N)=O)nn(-c3ccc([N+](=O)[O-])cc3C#N)c2=S)c1 101%
O=C(Nc1ccncc1)c1cc(C(=O)Nc2ccncc2)cc([N+](=O)[O-])c1 100%
CC(C)(C)C(Cn1ccnc1)NCc1cn[nH]c1-c1ccc(-c2ccccc2)cc1 (stereo not given) 98%
COc1cc(CNC[C@@H](O)[C@H](Cc2ccccc2)NC(=O)c2cc(C3CCCC3)cc(N3CCCS3(=O)=O)c2)cc(OC)c1 95%
Cc1ccccc1Nc1nc(Nc2ccccc2)c2ccccc2n1 103%
CCCc1cn2c3c(cc(C(=O)N[C@@H](Cc4ccccc4)[C@H](O)CNC4CCOCC4)cc13)N(C)S(=O)(=O)CC2 99%
COc1ccc(CNC(=O)NC2CCN(c3ccnc(Nc4ccc(F)cc4)n3)CC2)cc1 87%
CC(C)COc1ccc(Cl)cc1Cc1ccc(-c2nc3ccc(C(F)(F)F)cc3[nH]2)o1 97%
O=C(/C=C/c1c[nH]c2ccccc12)NCCCCCN1CCC(c2c[nH]c3ccccc23)CC1 96%
Cc1noc(C)c1-c1ccc2c(Nc3ccccc3C(C)(C)C)c(C(=O)NCc3ccc(C(F)(F)F)cc3)cnc2c1 99%
CN(C)C(=O)O[C@@H]1CN[C@H](C#Cc2cc3ncnc(Nc4ccc5c(cnn5Cc5cccc(F)c5)c4)c3s2)C1 97%
CCOC(=O)c1cc(C(=O)NCCCCN2CCC(c3ccc(CC)cc3OCC)CC2)ccc1-c1ccc(C(F)(F)F)cc1 99%
Cc1cc(Nc2ccnc(-c3ccc(Cl)cc3)n2)ccn1 94%
Cc1ccc(Nc2nc(N)c3ccccc3n2)cc1 94%
O=C(N[C@H]1CCN(Cc2ccc(OCCN3CCCC3)c(Cl)c2)C1)c1ccc(Cl)c(Cl)c1 101%
CC(Cc1ccc(NC(=O)COc2ccc(CC(C)NCCc3cccc(Cl)c3)cc2)cc1)NCCc1cccc(Cl)c1 (stereo not given) 105%
O=C(Nc1ccc(-c2ccc(-c3nc4ccccc4[nH]3)s2)cc1)c1ccncc1 94%
Cc1nc2nc(N)nc(N)c2c(C)c1Cc1cccc(C(N)=O)c1 91%
COc1ccc(-c2ccc(NC(=O)c3ccc(Cl)cc3)cc2)cc1CN1CCNCC1 99%
Oc1ccc(Nc2nc(NCc3ccccc3)c3ccccc3n2)cc1 101%
COc1cc(F)c2ncc(Cl)c(CCN3CCC(NCc4ccc5c(c4)NC(=O)CO5)CC3)c2c1 95%
FC(F)(F)c1ccc2nc(-c3cccc(-c4cccc(CNCC5CCCO5)c4)c3)[nH]c2c1 (stereo not given) 100%
OCCN1CCN(Cc2ccc(-c3cccc(-c4nc5ccc(C(F)(F)F)cc5[nH]4)c3)cc2)CC1 99%
Clc1cnc2ccc3c(c2c1CCN1CCC(NCc2cc4c(cn2)OCCO4)CC1)OCCO3 92%
CC(CCc1ccccc1)NCC(O)c1cccc([N+](=O)[O-])c1 (stereo not given) 97%
CC(CN(C)C)C(=O)Nc1cccc(-c2cccc(-c3nc4ccc(F)cc4[nH]3)c2)c1 (stereo not given) 101%
CC(=O)Nc1cccc(C(=O)Nc2cccc(-c3ccc(-c4nc5ccc(F)cc5[nH]4)s3)c2)c1 94%
COc1ccc(Nc2nccc(N3CCC(NC(=O)C(C)c4ccc(Cl)cc4)CC3)n2)cc1 (stereo not given) 94%
c1ccc(Oc2ccc(Nc3ccnc4cc(-c5cccc(CN6CCOCC6)c5)ccc34)cc2)cc1 101%

From PubChem BioAssay
